HTT ATP protect: cytoprotection in Huntington HTT-Q103 PC12 cell model | AID 1471 | Potency, µM (titrated, usually from 56.4 µM), without a hit: cytoprotection (ATP increase), usual class: activators | 230,000 tested, 0.14% active | PC12 HTT-Q103 induced, cytoprotection, ATP luminescence, 40 h; further: % of control where 0% means no effect; nearly all actives have a fitted effect of over 45% in size
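Rat PC12, Q103 Htt exon1-GFP fusion, ecdysone promoter; tebufenozide inducer 100 nM final; compound titration; qHTS, 1500 cells/well; ATPlite luminescent read.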
Tau fibril ThT: inhibitors of human tau fibril formation, thioflavin T binding; P10636; recombinant tau K18 P301L, heparin-induced fibrillization, ThT fluorescence; Potency, µM (series often up to 57.4 µM), without a hit: top-dose activity, negative = inhibition, hits mostly inhibitors; 270,000 tested, 2.1% active; further: on the % scale 0 is the no-effect control and ±100 the full control effect; nearly all actives have a fitted effect of over 55% in size
Target sequence (P10636 561-689 P618L limits assumed): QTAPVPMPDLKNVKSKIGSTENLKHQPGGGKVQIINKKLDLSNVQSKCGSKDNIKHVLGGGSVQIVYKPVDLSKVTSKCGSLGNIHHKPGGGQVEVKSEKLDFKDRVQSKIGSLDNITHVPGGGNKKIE
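Using a mix of unlabeled (15 uM) and Alexa 594-labeled (0.24 uM) tau K18 P301L, heparin-triggered fibrillization over 6 hr at 37 C was scored by ThT fluorescence.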
Tau fluor counter: counter-screen for tau fibril formation inhibitors | tau K18 P301L (four-repeat tau fragment) Alexa594 fluorescence, heparin fibrillization | Potency, µM (titrated, usually from 57.7 µM), for inactives: at the highest dose activity change, negative = decrease | 280,000 tested, 0.93% active | AID 1463; further: on the % scale 0 is the no-effect control and ±100 the full control effect; nearly all actives have a fitted effect of over 55% in size
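Human K18 P301L tau (15 uM unlabeled plus 0.24 uM Alexa 594-labeled, final) in 100 mM sodium acetate pH 7 was mixed with compound and 20 uM heparin and incubated 6 hr at 37 C.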
Tau FP inhib: tau fibrillization inhibition (FP). Potency, µM (series often up to 57.7 µM), without a hit: at the top dose activity, negative = inhibition, actives largely listed as inhibitors. AID 1468. P10636. 280,000 tested, 0.39% active. K18 P301L tau heparin fibrillization, Alexa594 FP, 6 h; further: on the % scale 0 is the no-effect control and ±100 the full control effect; nearly all actives have a fitted effect of over 55% in size
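Human K18 P301L fragment (15 uM unlabeled plus 0.24 uM Alexa 594-labeled) in 100 mM sodium acetate pH 7 with compound, aggregation induced by 20 uM heparin for 6 hr at 37 C. ThT (30 uM) added for 1 hr, then Alexa 594 FP read.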
HTT aggregate: mutant huntingtin aggregation inhibition. PC12 HttQ103-GFP aggregates, Acumen cytometry, 40 h. Potency, µM (top dose mostly 46.1 µM), inactives show top-dose activity change, negative = inhibition, most hits filed as inhibitors. 220,000 tested, 1.1% active. AID 1688; further: on the % scale 0 is the no-effect control and ±100 the full control effect; nearly all actives have a fitted effect of over 60% in size
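Compounds (qHTS titration) were added to PC12 cells expressing an ecdysone-driven HTT exon 1 Q103–GFP fusion after induction with 100 nM tebufenozide. Aggregate formation was measured as GFP objects in cell lysates.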
* = called active by the depositor; ? = inconclusive; / = no result shown; ! = not active in a repeat; [ ] = another dose, or the depositor's remark. Compounds with a hit are over-represented: about 3.7% of the library has one in this group of screens. The call rests on the fitted dose curve; in most records, active means well fitted curve in the direction sought with a large enough effect; inconclusive means small, poorly fitted or top-dose-only effect, or another doubt; inactive means no such curve, though single readings can be large; an effect the other way counts as inactive or inconclusive. Potency means the concentration at half of the fitted maximal effect.

SMILES	HTT ATP protect	Tau fibril ThT	Tau fluor counter	Tau FP inhib	HTT aggregate
COc1ccc(N2CCN(CCC3Oc4cc([N+](=O)[O-])ccc4NC3=O)CC2)cc1 (stereo not given)	-40.6%	7.94µM*	?	13.2%	-5.2%
COc1ccc(C(C(=O)NC2CCCCC2)N(C(=O)CCl)c2ccc(OC)cc2)cc1 (stereo not given)	-41.6%[10 µM]	-6.9%	1.1%	8.4%	?
O=C(Nc1cccc(N=Cc2cc(Cl)cc(Br)c2O)c1)c1ccco1	-1.1%[10 µM]	15.8µM*	-18.2%	-18.2%	-17.0%
CC(Cc1cccs1)NC(=O)Nc1ccc(Cl)cc1 (stereo not given)	-12.9%	-4.8%	-28.6%	-11.3%	?
COC(=O)c1sccc1NC(=O)c1ccc(C)o1	-20.0%	-8.2%	-8.8%	-6.2%	12.2%
Cc1cc(Nc2cccc(Cl)c2)nc2ccc(NC(=O)c3ccc(F)cc3Cl)cc12	/	?	4.47µM*[quencher]	?	/
Cc1ccccc1OCCNc1cc(N2CC(C)NC(C)C2)ccc1[N+](=O)[O-] (stereo not given)	9.5%	17.8µM*	?	?	?
C/C(=N\Nc1ccc(S(N)(=O)=O)cc1[N+](=O)[O-])c1ccc2c(c1)OCO2	-44.0%	3.55µM*	?	-0.9%	15.8%
Cc1ccc2[nH]c3c(N4CCCCCC4)ncnc3c2c1	9.2%[1.9 µM]	?	-25.7%	7.9%	8.91µM*
C[C@@H]1NCC[C@H](CC(=O)O)[C@H]1CC(=O)O	2.0%[10 µM]	/	/	/	/
CC(=O)c1ccc(NC(=O)c2ccc(-c3nc(CSc4ccccc4)c(C)o3)cc2)cc1	/	-1.0%	-5.3%	?	/
O=C(/C=C/Nc1ccc(Nc2ccccc2)cc1)c1cccs1	13.8%[10 µM]	1.26µM*	7.94µM*[quencher]	?	10.2%[9.22 µM]
CCN1CCN(Cc2ccc(NC(=O)c3ccc(C)c(NC(=O)C(=O)c4c[nH]c5ccccc45)c3)cc2C(F)(F)F)CC1	23.8%[10 µM]	-13.7%	-23.9%	?	?
Cc1ccc(-n2nnnc2SCn2nnc3ccccc3c2=O)c(C)c1	-68.6%	-3.8%	-10.2%	5.9%	8.91µM*
Cc1cccc(CSC(Nc2ccc(F)cc2)=C(C#N)C#N)c1	-18.4%[10 µM]	-16.8%	?	?	4.47µM*
CCCCCCC#CC1C=CC(OC(C)=O)C(COC(C)=O)O1 (stereo not given)	-8.0%[10 µM]	?	-14.6%[11.6 µM]	-9.0%[11.6 µM]	/
CC(C)(C)OC(=O)N1CCC(c2c(C(=O)NCc3cccc(Cl)c3)cnn2-c2ccc(F)cc2)CC1	/	-25.6%	-27.6%	-4.5%	/
COc1ccc(NS(=O)(=O)c2cc(NC(=O)c3cccs3)ccc2N2CCCC2)cc1	/	-12.4%	15.8µM*[quencher]	?	?
O=C(Nc1cccnc1)c1cn(-c2ccccc2)nc1-c1cccs1	-44.9%[10 µM]	7.4%	17.8µM*[quencher]	28.2µM*	-18.9%
Cc1cccc(CSc2nc(-c3cccc(C)c3)nc3c2Cc2c(CO)cnc(C)c2O3)c1	/	-10.1%	-1.2%	0.4%	/
Cc1ccc(C(=O)c2cn(Cc3cccc(C)c3)c3nc(C)ccc3c2=O)cc1	/	?	-15.0%	6.8%	/
Cc1nnsc1C(=O)Oc1ccccc1Cl	/	?	-17.5%	-8.2%	/
CC(=O)N1C(=O)/C(=C2\SC(=S)N(NS(=O)(=O)c3ccc(C)cc3)C2=O)c2ccccc21	5.9%[10 µM]	14.1µM*	?	?	-5.4%[9.22 µM]
Cc1cc(C=C2C(=O)c3ccccc3C2=O)c(C)n1-c1cccc(C(=O)O)c1	6.9%	15.8µM*	-21.0%	-5.5%	?
Cc1cccc(C(=O)NCCc2nc3ccccc3n2CCC(C)C)c1	/	-14.2%	-14.9%	5.1%	/
SMILES	HTT ATP protect	Tau fibril ThT	Tau fluor counter	Tau FP inhib	HTT aggregate
CCOC(=O)C1=C(C)NC(=O)NC1c1ccc2c(c1)OCCO2 (stereo not given)	0.7%	-10.6%	-7.6%	-6.5%	-7.0%
CCN1CCN(c2cc(C)c3cc(NC(=O)/C=C/c4cccc(OC)c4OC)ccc3n2)CC1	/	3.16µM*	17.8µM*[quencher]	15.9%	/
N=C1/C(=C\c2ccc(-c3cccc(C(=O)O)c3)o2)C(=O)N=C2SC=C(c3ccccc3)N12	10.5%[10 µM]	2.51µM*	-8.4%	7.6%	1.9%[9.22 µM]
Cc1cc(C)n(-c2nc(Nc3ccccc3)nc(-n3nc(C)cc3C)n2)n1	-10.3%	-11.1%	-4.6%	-1.5%	-2.3%
CC(=O)Nc1ccc(/C=C/c2ccc3c([N+](=O)[O-])cccc3n2)cc1	-43.5%	1.41µM*	-10.7%	13.7%	-14.9%
CSc1nc(=NC(C)=O)ss1	1.1%[0.074 µM]	25.1µM*	-22.1%	?	23.5%
Cc1[nH]c2ccccc2c1/C=N/Nc1ccccc1[N+](=O)[O-]	0.8%[10 µM]	1.78µM*	2µM*[quencher]	?	11.8%
CCN(CC)CCNC(=O)c1ccc(NC(=O)c2cn(-c3ccccc3)nc2-c2cccs2)cc1	-167.1%	1.3%	?	10µM*	?
CCOc1ccccc1C(=O)N(Cc1cc(OC)c(OC)c(OC)c1)c1ccccn1	/	-2.4%	-1.4%	2.8%	/
CCc1cccc(NC(=O)C2CCN(C(=O)c3cnn(-c4ccccc4)c3-n3cccc3)CC2)c1	/	-18.1%	-21.9%	-0.7%	/
CCC[C@H](Sc1nc(N)nc2nc[nH]c12)C(=O)O	-1.2%[10 µM]	/	/	/	/
CC(Nc1oc(-c2ccc(COc3ccccc3)o2)nc1C#N)c1ccccc1 (stereo not given)	/	2.3%	?	-9.5%	/
CCCOc1cc(N)ccc1C(=O)OCCN(CC)CC	-63.2%[17.1 µM]	/	/	/	21.2%[20.6 µM]
Cc1cc(N2CCCCC2)nc2ccc(NC(=O)c3ccc(Br)o3)cc12	-80.3%	8.91µM*	25.1µM*[quencher]	?	13.2%[9.22 µM]
CCC(=O)Nc1nnc(S(=O)(=O)N2CCc3ccccc32)s1	/	17.8µM*	-29.7%	-9.5%	/
O=[N+]([O-])c1ccc(Cl)c(CNc2ncnc3c2ncn3[C@@H]2CCCCO2)c1	9.5%[10 µM]	/	/	/	/
Cc1ccccc1OCC(=O)N/N=C/c1ccc([N+](=O)[O-])o1	-5.7%[10 µM]	-17.4%	-14.6%	8.0%	?
CCOC(=O)C1CCCN(C(=S)Nc2ccc(F)cc2)C1 (stereo not given)	-69.3%	-2.4%	0.8%	3.1%	-4.1%
O=C(O)/C=C/C(O)c1ccc(Cl)cc1 (stereo not given)	3.16µM*	-11.5%	-9.8%	-4.4%	/
O=C(N/N=C/c1cccs1)c1cccc(NC(=O)c2ccccc2Cl)c1	11.6%[10 µM]	-11.7%	-12.6%	-5.4%	-19.4%
Cc1ccc(-n2c(O)c(/C=N/Nc3ccc(S(=O)(=O)N4CCOCC4)cc3[N+](=O)[O-])c3ccccc3c2=O)c(C)c1	8.0%[10 µM]	12.6µM*	?	-8.7%	?
Cc1ccc(N=Cc2cc3c(cc2O)OC(N)=C(C#N)C3c2ccccc2)cc1 (stereo not given)	-16.1%[1.9 µM]	?	-27.8%	?	10µM*
CO[C@@H]1COC(=O)C/C=C\[C@@H](C)[C@H](OC)COC(=O)C/C=C\[C@H]1C	-4.7%[10 µM]	-6.7%[11.5 µM]	-3.5%[11.6 µM]	-4.4%[11.6 µM]	/
